Methyltransferases – Primary Screen for Target Class Profiling of Small Molecule Inhibitors of Methyltransferases. purified enzyme, MTase-Glo SAH luminescence; hits give low values. 3.9% of 25,000 active. calls only at 40 µM; call rule not given here
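Each enzyme was reacted with SAM and its substrate, with compounds tested once at 40 uM; SAH formed was read by MTase-Glo luminescence.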
MTase-Glo counter – Counterscreen for Target Class Profiling of Small Molecule Inhibitors of Methyltransferases; MTase-Glo coupled enzymes, SAH conversion luminescence, no MTase; Potency, µM (titrated, usually from 57.3 µM), for the others: at the highest dose activity change, negative = inhibition, usual class: inhibitors; 6% of 180 active; AID 1745851, 2022; shares compounds with Methyltransferases; active = well fitted inhibition curve with a large enough effect; note: potency is the fitted concentration of half-maximal effect
The depositor's hits bear a star; i = inactive; ? = inconclusive; + = active, no number; [ ] = remark or other dose. Shown is part of a subset that was picked to be rich in hits. % is set by controls: 0 for no effect and ±100 for the full control effect.

SMILES | Methyltransferases | others
Cc1cc2c(cc1Cl)N(C(=O)Nc1ccc(Oc3cccnc3C)nc1)CC2 | i
COc1ccc(-c2cc(-c3cnn(C)c3)cn3cncc23)cn1 | + | MTase-Glo counter=?
OC1(Cn2ccnc2)CCN(Cc2ccccc2Cn2cccn2)CC1 | + | MTase-Glo counter=-1%
CCCn1c(=O)c2ccccc2n2c(=O)n(CC(=O)NCc3ccccc3)nc12 | i
CC(C)Cn1c(=O)c2ccc(C(=O)NC(C)C)cc2n2c(=O)n(Cc3c(F)cccc3Cl)nc12 | i
COc1ccccc1CNC(=O)c1cc2n(n1)CC(C)(C(=O)NC1CCCCCC1)N(C)C2=O (configuration not stated) | i
CN1CCCCC1CCNC(=O)c1ccc(N2CCOCC2)nc1 (configuration not stated) | i
CC1(C(=O)NC2CCCC2)Cn2c(nc3ccccc32)C(=O)N1Cc1cccnc1 (configuration not stated) | i
COCc1nc2nc(-c3ccccc3)c(-c3ccc(O)c(F)c3)cc2n1C | + | MTase-Glo counter=-6%[85.7 µM]
COc1ccc(-c2nnn3c2nc(N2CCOCC2)c2ccccc23)cc1 | i
COc1ccccc1N1C(=O)CSc2c(c3ccccc3n2C)C1C(=O)NCc1ccc(F)cc1 (configuration not stated) | i
CCCn1c(=O)c2ccc(C(=O)NC3CCCCC3)cc2n2c(SCC(=O)c3ccc(C)cc3)nnc12 | i
O=C(NCCCc1ccccc1)C1CN(C2CCCC2)C(=O)N1 (configuration not stated) | i
CCCN1C(=O)c2cc(C(=O)NCCOC)nn2CC1(C)C(=O)NC1CCCC1 (configuration not stated) | i
CC(C)CCn1c(=O)c2ccc(C(=O)NCC(C)C)cc2n2c(=O)n(Cc3ccc(F)cc3Cl)nc12 | i
COc1ccc(O[C@@H]2O[C@H](CO)[C@@H](O)[C@H](O)[C@H]2O)cc1OC | i
COCCN(C)C[C@H]1C[C@@H](CO)CN(C(=O)c2ccc(C)c(Cl)c2)C1 | i
CC(C)NC(=O)Cn1nc2n(C)c(=O)c3ccc(C(=O)NC4CCCC4)cc3n2c1=O | i
CC1CCN(CCCNC(=O)C2CCc3sc(C(=O)N4CCCC4)cc3C2)CC1 (configuration not stated) | + | MTase-Glo counter=-2%
CC1(C(=O)Nc2ccccc2)CN(Cc2ccccc2)Cc2ccc(N3CCOCC3)nc21 (configuration not stated) | i
COc1ccc(CNC(=O)Cn2nc3n(Cc4ccccc4)c(=O)c4ccccc4n3c2=O)cc1 | i
Cn1c(=O)c2ccc(C(=O)NC3CCCCC3)cc2n2c(SCC(=O)c3ccc(F)cc3)nnc12 | i
Cc1ccc(Cl)cc1NS(=O)(=O)c1ccc2c(c1)n(C)c(=O)n2C | i
O=C(c1ccccc1F)N1CCn2ncc(C(=O)N3CCOCC3)c2C1 | i
COc1ccc(CNC(=O)O[C@H]2COCCN(c3nc4ccccc4o3)C2)cc1 | i
SMILES | Methyltransferases | others
Cc1cnc(CCNC(=O)Nc2ccc3c(c2)OCCO3)n1C1CCC1 | + | MTase-Glo counter=-4%
Cc1ccc(Cl)cc1NC(=O)Cn1nc2n(CCCOC(C)C)c(=O)c3ccccc3n2c1=O | i
Cn1cc(CN2CCOc3cc([S+](=O)([O-])Nc4ccccc4)ccc3C2)cn1 | i
Cc1cc2c(cc1C1(c3ccc(C(=O)O)cn3)CC1)C(C)(C)CCC2(C)C | i
CC(C)C(=O)O[C@@H]1[C@@H](O)[C@@H](O[C@H]2O[C@H](CO)[C@@H](O)[C@H](O)[C@H]2O)O[C@H](CO)[C@H]1O | i
C=Cc1ccc(Cn2nc3n(CC(C)C)c(=O)c4ccc(C(=O)NCC(C)C)cc4n3c2=O)cc1 | i
COc1cccc(-c2ccc(C(=O)NCCNC(=O)c3ccccc3OC)cc2)c1 | i
c1ccc(Cn2cc(CN3CCN(c4ccncc4)CC3)c(-c3cc4ccccc4o3)n2)cc1 | + | MTase-Glo counter=5%
COc1ccc(CNc2cc3c(cn2)CN(C)CCN3)cc1OC | + | MTase-Glo counter=0%[85.7 µM]
Cc1noc2c(N3CCOCC3)cc(-c3cccnc3)nc12 | i
Cc1ccc(NC(=O)Cn2nc3n(CCCOC(C)C)c(=O)c4ccccc4n3c2=O)c(C)c1 | i
Cc1ccc(CN2C(=O)c3cc4ccccc4n3CC2(C)C(=O)NCc2ccccc2)o1 (configuration not stated) | i
CCN1C(=O)c2cc(C(=O)NCCc3cccs3)nn2CC1(C)C(=O)NC1CCCC1 (configuration not stated) | i
N#Cc1cc(CN2CCCC(C(=O)Nc3cccc(-c4ccc(F)cc4)c3)C2)c[nH]1 (configuration not stated) | + | MTase-Glo counter=-5%
Cc1noc(C)c1-c1cnc(Nc2ccncc2)c2c1CCO2 | + | MTase-Glo counter=-3%[85.7 µM]
CC(=O)N[C@@H](CS)C(=O)O | i
Cn1c(=O)n(C)c2cc(S(=O)(=O)N3CCN(Cc4ccc5c(c4)OCO5)CC3)ccc21 | i
CCCn1c(=O)c2ccccc2n2c(=O)n(CC(=O)NCc3ccccc3Cl)nc12 | i
CN(C)C[C@@H]1CN(S(C)(=O)=O)C[C@H]1NC(=O)c1ccc2[nH]ccc2c1 | i
Cc1noc2c(-c3cnn(C)c3)cc(-c3cccnc3)nc12 | i
Cc1cccc(-c2nnn3c2nc(N2CCCC2)c2ccccc23)c1 | i
Cc1ccc(-c2nnn3c2nc(NCc2ccccc2)c2ccccc23)cc1 | i
CC1CCCCN1CCCNC(=O)c1cc2c(s1)CN(C1CCCC1)C2 (configuration not stated) | + | MTase-Glo counter=2%
CCC(C)NC(=O)c1ccc2c(=O)n(C)c3nnc(SCC(=O)NC4CCCCC4)n3c2c1 (configuration not stated) | i
Cc1ccc(CN2CCC(CNc3cc(C4CC(O)C4)ncn3)CC2)o1 (configuration not stated) | i
SMILES | Methyltransferases | others
CC(C)c1cc2n(n1)CC(C)(C(=O)NC1CCCCC1)N(Cc1ccc(Cl)cc1)C2=O (configuration not stated) | i
N[C@@H](Cc1ccc(O)c(I)c1)C(=O)O | i
CCC(C)NC(=O)c1ccc2c(=O)n(CC(C)C)c3nn(Cc4cc(C)ccc4C)c(=O)n3c2c1 (configuration not stated) | i
CC(C)C1c2cccn2CCN1C(=O)Nc1ccc(F)cc1F (configuration not stated) | i
O=c1[nH]c(=S)[nH]c(-c2ccccc2)c1Cc1c(O)ccc2ccccc12 | +
Cc1cnc(-c2cccnc2)n1C1CCN(S(=O)(=O)c2ccc3c(c2)OCCO3)CC1 | i
CC(C)CCNC(=O)CCc1nnc2n(Cc3ccccc3Cl)c(=O)c3ccccc3n12 | i
COc1ccc(CCN2C(=O)c3cc4ccccc4n3CC2(C)C(=O)NCCC(C)C)c(OC)c1 (configuration not stated) | i

High-throughput results from PubChem.
